This note sets out measurements from PubChem BioAssay (NCATS).

Records with an inconclusive call do not appear. Entries that show only a call come without a potency. Activity calls are given as the source filed them. Calls follow the shape of the dose curve; as a rule, active = well fitted cell-killing curve with a large enough effect; inconclusive = small, poorly fitted or top-dose-only effect; inactive = flat fitted curve, though single readings scatter. Numbered stars: 1 amine (or outer) side, 2 acyl side, 3 side chain; on linkers, the order of the positions; unused ones are H or OH. Square brackets hold non-standard residues; d marks the D form. Peptide text beside a SMILES is read from it. * marks the point of attachment. X1 = CCCCCCCCCC(=O)[C@H](C(=O)[*:2])[C@@H]1CNC(=O)[C@@H](N[*:1])CS1; Octanoyl = CCCCCCCC(=O)*
Potency is read from the fitted curve at half-maximal effect.

The experiment in a line: HEK-293 Cancer Cell Toxicity qHTS against the NCATS CANVASS Library (AID 1347355). Also: nearly all actives have a fitted effect of over 65% in size. To be noted: HEK-293 viability, CellTiter-Glo luminescence, 72 h; series mostly up to 46.1 µM. The text has this:
Natural products and their derivatives continue to be wellsprings of nascent therapeutic potential. However, many laboratories have limited resources for biological evaluation, leaving their previously isolated or synthesized compounds largely or completely untested. To address this issue, the Canvass library of natural products was assembled (https://tripod.nih.gov/canvass), in collaboration with academic and industry researchers, for quantitative high-throughput screening (qHTS) across a diverse set of cell-based and biochemical assays. The pure (>85% purity by liquid chromatography/mass spectrometry [LC/MS]) Canvass library of 346 natural products were submitted by 45 academic laboratories and companies around the world. We collected pure natural products to circumvent deconvolution and structure elucidation due to time and resource limitations. The library was formatted into 1536-well plates and evaluated in 50 qHTS (in an 11-pnt concentration series) bioassays with broad scope of disease-relevant mechanisms. The resulting data set from 50 different assays was then systematically analyzed to identify overall trends and specific natural products with interesting biological activities. Reported herein are the results of each individual qHTS and their corresponding assay protocol. National Center for Advancing Translational Sciences (NCATS), Rockville, MD National Institute of Health (NIH), Bethesda, Maryland
Cancer Cell Toxicity COV-362, OV-KATE, OV-SAHO, UWB1.289, UWB1.289-WTBRCA1, HEK-293, HPAF-II, Panc-1005, SW1088, and U-118MG-screen protocol. 1. In a 1536 well, white solid bottom tissue culture plates (Corning 7494), corresponding cells (COV-362, OV-KATE, OV-SAHO, UWB1.289, UWB1.289-WTBRCA1, HEK-293, HPAF-II, Panc-1005, SW1088, or U-118MG) were dispensed in each well at a final concentration of 1000 cells / well (6uL volume) using the Multidrop Combi (Thermo Fisher Scientific) dispenser. 2. The plates were incubated for 4 hours at 37 degrees C/5% CO2/95% Rh. 3. Compounds were pin transferred (~23nL volume) via Wako Pin-tool (Wako Automation, Richmond VA) equipped with a 1536 pin head. The assay plates were treated with compounds in an 11-pnt concentration series with a final concentration range of […] to 85uM. 4. Bortezomib was used as a single dose control (0.5mM column 4, rows 1 - 32) at a final concentration of 1.9uM and as a 16pnt titration (1mM; 1:2 dilution; 16-points; n = 2; column 3, rows 1 - 32) with final concentration range of 0.1nM - 3.8uM. 5. The assay plates were incubated for 72 hours at 37 degrees C/5% CO2/95% Rh. 6. 3uL CellTiter-Glo detection reagent was then added to the plates (columns 2 - 48, rows 1 - 32) and incubated at room temperature for additional 15min. 7. Luminescence signal was acquired via the ViewLux plate reader (PerkinElmer) using a clear filter, 2 second exposure and 2x binning settings.
Background: Quantitative high-throughput screening tests each substance at several concentrations.
With `C=C(C)CC[C@H](Cc1c(O)cc(O)c2c1O[C@H](c1ccc(O)cc1O)CC2=O)C(=C)C`, the Potency entry is “inactive”.

In the case of `C=C1C[C@@]23C=CC(=O)[C@@](C)(CCC(=O)Nc4c(O)ccc(C(=O)O)c4O)C2C[C@@H]1CC3O` (stereo not given in full), the Potency entry was “inactive”.

With `O=C1C[C@@H](c2ccc(O)c(-c3c(O)cc(O)c4c3O[C@H](c3ccc(O)cc3)CC4=O)c2)Oc2cc(O)cc(O)c21`, the Potency result was “inactive”.

For `C/C(=C\[C@H](C)C(=O)CCCC1CC(=O)NC(=O)C1)[C@@H]1OC(=O)/C=C/CC/C=C/C[C@@H](O)[C@@H]1C`, the Potency was 1870 nM (active).

For the compound `CC1=CC[C@@]2(C[C@@H]1O)[C@@H](C(=O)O)CC[C@H]2C(C)C`, the Potency entry is “inactive”.

Turning to `Cc1cc(O)cc2oc(C[C@H](C)O)cc(=O)c12`, the Potency result is “inactive”.

Consider `C[C@]12CC[C@]3(C1)[C@H](CC2=O)CC(OC(=O)c1ccccc1)[C@H]1[C@@](CO)(C(=O)O)CCC[C@@]13C` (stereo not given in full), for which the Potency result is “inactive”.

As for `CCC1=C2CCCN3C(=O)O[C@H]([C@H]1OC(C)=O)[C@H]23`, the Potency result is “inactive”.

Consider `CO[C@H]1/C=C/CC[C@@H](S[C@@H]2O[C@H](CO)[C@@H](O)[C@H](O)[C@H]2O)CC(=O)O[C@@H](/C(C)=C/[C@H](C)C(=O)CCCC2CC(=O)NC(=O)C2)[C@@H](C)[C@@H]1O`, for which the Potency was 1870 nM (active).

As to `O=c1cc(-c2ccc(O)c(O[C@@H]3O[C@H](CO)[C@@H](O)[C@H](O)[C@H]3O)c2)oc2cc(O[C@@H]3O[C@H](CO)[C@@H](O)[C@H](O)[C@H]3O)cc(O)c12`, the Potency entry was “inactive”.

For `C/C1=C\CC(=O)/C=C/C=C\c2csc(n2)[C@@H](C)NC(=O)C[C@@](S)([C@@H](C)C(=O)O)CC1`, the Potency entry was “inactive”.

Regarding `CCCCCCCC(=O)N[C@@H](CC(C)C)C(=O)N[C@H](C=O)CCC(=O)O` (Octanoyl-Leu-Glu-aldehyde), the Potency entry is “inactive”.

Turning to `COc1ccc2oc3c(OC)c(OC)c(OC)c(OC)c3c(=O)c2c1`, the activity change, negative = cytotoxicity was -6.97% [at 9.19 µM] (inactive).

For the compound `C[C@@H](CCC[C@]1(C)C(=O)C=C[C@]23C[C@H]4C[C@H](O[C@@]4(C)C2)C31)C(=O)N[C@@H](CO)C(=O)O` (stereo not given in full), the Potency entry is “inactive”.

As for `O=Cc1ccc2n1C[C@@]1(C[C@H](O)[C@H](O)CO1)OC2`, the Potency entry is “inactive”.

In the case of `COc1ccc2cc(NC(=O)C3=NO[C@H]4[C@H](O)C=C[C@@H](Cl)[C@@]4(O)C3)c(=O)oc2c1OC`, the Potency result is “inactive”.

On to `O=Cc1ccc2n1C[C@@]1(C[C@H](O)[C@@H](CO)O1)OC2`, for which the Potency entry was “inactive”.

Consider `O=C(O)[C@@]12CO[C@@]3(O)C4CCN(CC[C@H]31)[C@H]4c1c2[nH]c2ccccc12`, for which the Potency result was “inactive”.

For the compound `C=CC(C)(C)C(=O)[C@@H](C)[C@@H]1CC[C@](C)(C=C)O1`, the Potency entry was “inactive”.

Take `CN1C(=O)[C@]23SS[C@@]1(C)C(=O)N2[C@H]1Nc2ccccc2[C@]1(c1c[nH]c2ccccc12)[C@@H]3O`: the Potency was 743 nM (active).

For `C1=C2CCCN[C@@H]2[C@@H]2CCN3CCCC[C@@H]3[C@H](C1)C2`, the Potency entry was “inactive”.

For `C/C=C/C(=O)[C@@H](C)C1=CC(=O)C2=C(O[C@@]34CC[C@H](O)C(C)(C)[C@@H]3CC[C@H](C)[C@@]4(C)C2)C1=O`, the Potency was 2960 nM (active).

On to `C=C(C)C(=O)O[C@H]1C[C@H](C)[C@@H](OC(C)=O)CC[C@@]2(C)O[C@@H]2[C@H]2OC(=O)C(COC(C)=O)=C12`, for which the Potency was 3720 nM (active).

As for `C[C@@]12C[C@@H](C[C@H]3C(=O)O[C@@H](c4ccoc4)[C@H](OC(=O)c4ccccc4)[C@@H]31)OC2=O`, the Potency result is “inactive”.

`CCCCCCCCCC(=O)[C@@H]1C(=O)N[C@@H](CC(C)C)C(=O)N[C@H](C)C(=O)N2CCC[C@H]2C(=O)N[C@@H](C(C)C)C(=O)N[C@H]2CS[C@H]1CNC2=O` (cyclo(L[dA]PV[X1])): the Potency result is “inactive”.

As for `CC(=O)NC[C@@H]1O[C@H](CC/C=C(C)/C(C)=C/C=O)[C@H](C)C[C@H]1O`, the Potency entry was “inactive”.

Take `CNc1ccc(Cl)cc1C(=O)OC[C@]1(C)[C@H]2CC[C@]3(C)[C@@H](C[C@@H](OC)[C@H](C)[C@H]3C3=C(O)C(=O)OC3O)[C@]2(C)CC[C@H]1O` (stereo not given in full): the Potency result was “inactive”.

On to `C=C1C[C@@]23C=CC(=O)[C@@](C)(CCC(=O)Nc4c(O)ccc(C(=O)O)c4O)C2C[C@@H]1C(O)C3` (stereo not given in full), for which the Potency result was “inactive”.

In the case of `O=c1cc(-c2ccc(O)cc2)oc2c([C@@H]3OC(CO)[C@H](O)[C@@H](O)[C@H]3O)c(O)cc(O)c12` (stereo not given in full), the Potency result is “inactive”.

On to `CC12C[C@]3(O)O[C@@H](O1)[C@]1(COC(=O)c4ccccc4)[C@@H]3CC21OC1OC(CO)C(O)C(O)C1O` (stereo not given in full), for which the Potency entry was “inactive”.

Turning to `C=C1[C@H]2CC[C@@]3(C=CC(=O)[C@@](C)(CCC(=O)Nc4c(O)ccc(C(=O)O)c4O)C3C2)[C@H]1O` (stereo not given in full), the Potency entry was “inactive”.

With `OCc1ccc2ocnc2c1`, the Potency result was “inactive”.

On to `CO[C@@H]1C[C@@H](C[C@H]2CC[C@H](C)[C@H]([C@@H](C)C(=O)O)O2)O[C@]2(O[C@](C)([C@H]3CC[C@@](C)([C@@H]4O[C@@H]([C@H]5O[C@](C)(O)[C@H](C)C[C@@H]5C)C[C@@H]4C)O3)C[C@H]2C)[C@@H]1C`, for which the Potency was 296 nM (active).

In the case of `CC1(C)CCC[C@]2(C)[C@@H]1CC[C@@]13C[C@@H](CC[C@H]12)C(C)(O)C3` (stereo not given in full), the Potency result was “inactive”.

As for `C[C@@]12CCC[C@@](C)(C(=O)O)[C@H]1C[C@@H](O)[C@]13C[C@H]4C[C@H](O[C@@]4(C)C1)[C@@H]23`, the Potency entry is “inactive”.

Consider `CCCCCCCCC[C@@H]1C[C@@H]2CC[C@H]3[C@@H](C(=O)OCCCCN=C(N)N)[C@@H](C)N=C(N1)N23`, for which the Potency is 11500 nM (active).

For the compound `COc1c(O)cc2oc(-c3ccccc3)cc(=O)c2c1O`, the Potency entry is “inactive”.

With `COc1ccc([C@@H]2c3cc(OC)c(OC)cc3C(=O)[C@H](C)C2C)cc1OC` (stereo not given in full), the outcome is “inactive [at 9.19 µM]”.

In the case of `C[C@H]1C[C@@H]([C@@H]2CC[C@]34O[C@H](CC[C@@]35C[C@H](C)C(=O)O5)CN24)OC1=O`, the Potency result was “inactive”.

With `CN1CC[C@]2(c3cccc4c3N[C@@H]3N(C)CC[C@]43[C@@]34CCN(C)[C@@H]3Nc3ccccc34)c3ccccc3N[C@H]12`, the Potency is 7430 nM (active).
